Test results as given in PubChem BioAssay AID1159580 (chemical genetic matrix, 2015).
Out of some 5,500 compounds screened, about 2,000 (36%) were called active. About 18% were inconclusive and are not listed. Cut-off read from the data, not from the text of the source: active = normalized growth mostly below about 0.91 (no sharp cut-off); inconclusive = no clear call, values can overlap the other calls; inactive = mostly above about 0.92. Some of the results follow.

Experiment: chemical genetic growth profiling, strain panel (AID 1159580);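 note: tested at 20 µM; growth read once vehicle control cultures reached saturation at 30 °C; 1 = growth at the plate median or of vehicle wells; lower values mean less growth of the strain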
Details: growth OD

Measured: normalized growth

N[C@@H](Cc1ccc(O)c(O)c1)C(=O)O
inactive: S. cerevisiae deletion strains, locus YJR075W, strain HOC1, hits give low values 1 | S. cerevisiae deletion strains, locus YKL009W, strain mrt4, hits give low values 0.961 | S. cerevisiae deletion strains, locus YKL068W, hits give low values 0.979 | S. cerevisiae deletion strains, locus YKL085W, strain MDH1 (second series), hits give low values 1 | S. cerevisiae deletion strains, locus YKL085W, strain MDH1, hits give low values 1 | S. cerevisiae deletion strains, locus YKL160W, strain elf1, hits give low values 1.01 | S. cerevisiae deletion strains, locus YKL190W, strain CNB1, hits give low values 0.964 | S. cerevisiae deletion strains, locus YKR001C, strain vps1, hits give low values 1 | S. cerevisiae deletion strains, locus YKR026C, strain gcn3, hits give low values 0.989 | S. cerevisiae deletion strains, locus YKR091W, strain srl3, hits give low values 0.998 | S. cerevisiae deletion strains, locus YLL001W, strain dnm1, hits give low values 0.983 | S. cerevisiae deletion strains, locus YLL026W, hits give low values 0.995 | S. cerevisiae deletion strains, locus YLL041C, strain sdh2, hits give low values 1 | S. cerevisiae deletion strains, locus YLR027C, strain aat2, hits give low values 1.01 | S. cerevisiae deletion strains, locus YLR039C, strain RIC1, hits give low values 0.91 | S. cerevisiae deletion strains, locus YLR058C, strain SHM2, hits give low values 0.996 | S. cerevisiae deletion strains, locus YLR102C, strain apc9, hits give low values 0.991 | S. cerevisiae deletion strains, locus YLR113W, strain HOG1, hits give low values 0.93 | S. cerevisiae deletion strains, locus YLR221C, strain rsa3, hits give low values 0.999 | S. cerevisiae deletion strains, locus YLR258W, strain gsy2, hits give low values 0.985 | S. cerevisiae deletion strains, locus YLR262C, strain YPT6 (second series), hits give low values 1.01 | S. cerevisiae deletion strains, locus YLR262C, strain YPT6, hits give low values 0.898 | S. cerevisiae deletion strains, locus YLR268W, strain sec22, hits give low values 1 | S. cerevisiae deletion strains, locus YLR320W, strain mms22, hits give low values 1.01 | S. cerevisiae deletion strains, locus YLR330W, strain CHS5, hits give low values 0.987 | S. cerevisiae deletion strains, locus YLR342W, strain FKS1 (second series), hits give low values 0.949 | S. cerevisiae deletion strains, locus YLR342W, strain FKS1, hits give low values 1.01 | S. cerevisiae deletion strains, locus YLR357W, strain rsc2, hits give low values 0.975 | S. cerevisiae deletion strains, locus YLR370C, strain arc18, hits give low values 1 | S. cerevisiae deletion strains, locus YLR371W, strain rom2, hits give low values 0.975 | S. cerevisiae deletion strains, locus YLR384C, strain iki3, hits give low values 1 | S. cerevisiae deletion strains, locus YLR418C, strain cdc73, hits give low values 1.04 | S. cerevisiae deletion strains, locus YML016C, strain PPZ1, hits give low values 0.991 | S. cerevisiae deletion strains, locus YML032C, strain rad52, hits give low values 0.991 | S. cerevisiae deletion strains, locus YML120C, strain ndi1, hits give low values 1 | S. cerevisiae deletion strains, locus YML124C, strain tub3, hits give low values 0.996 | S. cerevisiae deletion strains, locus YMR058W, strain fet3, hits give low values 0.993 | S. cerevisiae deletion strains, locus YMR078C, strain ctf18, hits give low values 0.995 | S. cerevisiae deletion strains, locus YMR125W, strain sto1, hits give low values 0.976 | S. cerevisiae deletion strains, locus YMR129W, hits give low values 0.986 | S. cerevisiae deletion strains, locus YMR205C, strain PFK2, hits give low values 0.982 | S. cerevisiae deletion strains, locus YMR223W, strain ubp8, hits give low values 1.01 | S. cerevisiae deletion strains, locus YMR231W, strain pep5, hits give low values 0.992 | S. cerevisiae deletion strains, locus YMR263W, strain SAP30, hits give low values 0.982 | S. cerevisiae deletion strains, locus YMR307W, strain GAS1, hits give low values 0.921 | S. cerevisiae deletion strains, locus YNL067W, strain RPL9B, hits give low values 0.982 | S. cerevisiae deletion strains, locus YNL071W, strain lat1, hits give low values 1.02 | S. cerevisiae deletion strains, locus YNL128W, strain TEP1, hits give low values 0.954 | S. cerevisiae deletion strains, locus YNL153C, strain GIM3, hits give low values 0.991 | S. cerevisiae deletion strains, locus YNL183C, strain NPR1, hits give low values 0.923 | S. cerevisiae deletion strains, locus YNL209W, strain ssb2, hits give low values 1.01 | S. cerevisiae deletion strains, locus YNL233W, strain BNI4, hits give low values 1 | S. cerevisiae deletion strains, locus YNL248C, strain rpa49, hits give low values 0.99 | S. cerevisiae deletion strains, locus YNL250W, strain rad50, hits give low values 0.98 | S. cerevisiae deletion strains, locus YNL271C, strain bni1, hits give low values 0.987 | S. cerevisiae deletion strains, locus YNL298W, strain CLA4, hits give low values 0.995 | S. cerevisiae deletion strains, locus YNL307C, strain MCK1, hits give low values 1 | S. cerevisiae deletion strains, locus YNL322C, strain KRE1 (second series), hits give low values 0.99 | S. cerevisiae deletion strains, locus YNL322C, strain KRE1, hits give low values 0.989 | S. cerevisiae deletion strains, locus YNR049C, strain mso1, hits give low values 1 | S. cerevisiae deletion strains, locus YNR052C, strain pop2, hits give low values 1 | S. cerevisiae deletion strains, locus YOL006C, strain TOP1, hits give low values 0.753 | S. cerevisiae deletion strains, locus YOL012C, strain htz1 0.813 | S. cerevisiae deletion strains, locus YOL147C, strain pex11, hits give low values 1 | S. cerevisiae deletion strains, locus YOR001W, strain rrp6, hits give low values 0.996 | S. cerevisiae deletion strains, locus YOR061W, strain CKA2, hits give low values 0.992 | S. cerevisiae deletion strains, locus YOR069W, strain VPS5, hits give low values 1 | S. cerevisiae deletion strains, locus YOR070C, strain gyp1, hits give low values 0.998 | S. cerevisiae deletion strains, locus YOR080W, strain dia2, hits give low values 0.993 | S. cerevisiae deletion strains, locus YOR083W, strain WHI5, hits give low values 1.01 | S. cerevisiae deletion strains, locus YOR106W, strain vam3, hits give low values 0.996 | S. cerevisiae deletion strains, locus YOR136W, strain idh2, hits give low values 1 | S. cerevisiae deletion strains, locus YOR144C, strain elg1, hits give low values 0.996 | S. cerevisiae deletion strains, locus YOR184W, strain ser1, hits give low values 0.982 | S. cerevisiae deletion strains, locus YOR231W, strain MKK1, hits give low values 0.942 | S. cerevisiae deletion strains, locus YOR265W, strain rbl2, hits give low values 0.998 | S. cerevisiae deletion strains, locus YOR270C, strain vph1, hits give low values 1.02 | S. cerevisiae deletion strains, locus YOR290C, strain snf2, hits give low values 0.933 | S. cerevisiae deletion strains, locus YOR316C, strain cot1, hits give low values 0.995 | S. cerevisiae deletion strains, locus YPL051W, strain arl3, hits give low values 0.994 | S. cerevisiae deletion strains, locus YPL055C, strain LGE1, hits give low values 0.92 | S. cerevisiae deletion strains, locus YPL078C, strain atp4, hits give low values 1.01 | S. cerevisiae deletion strains, locus YPL106C, strain sse1, hits give low values 0.96 | S. cerevisiae deletion strains, locus YPL240C, strain hsp82, hits give low values 0.995 | S. cerevisiae deletion strains, locus YPL241C, strain CIN2, hits give low values 0.987 | S. cerevisiae deletion strains, locus YPL256C, strain CLN2, hits give low values 0.929 | S. cerevisiae deletion strains, locus YPR119W, strain clb2, hits give low values 1 | S. cerevisiae deletion strains, locus YPR141C, strain kar3, hits give low values 0.98 | S. cerevisiae deletion strains, locus YPR163C, strain tif3, hits give low values 1.01 | S. cerevisiae deletion strains, locus YPR167C, strain met16, hits give low values 1.01 | S. cerevisiae deletion strains, strain wtn01, hits give low values 1.01 | S. cerevisiae strains, strain wild type, hits give low values 0.955
